Drawing on the supplement of paper PMC6555819, this text covers PBM binding z-score for four sequences.

Common to all, as to experiment: PBM binding z-score (relative to random genomic background probes); higher = stronger binding; sequences stand for … in GC…GCGATTGACAGCGTAGAATGAAGG
The subject of experiment [1] is FXR:RXRa (NR concentration 270 nM, RXRa partner concentration 90 nM). Summed up:
(§1)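 The probes on custom Agilent 4×180K protein-binding microarrays were double-stranded, with 34-nt variable regions bearing direct-repeat seeds, single-nucleotide variants, half-site ablations and random human genomic background sequences. Incubation lasted 1 h with ligand-free nuclear receptor dimers in PBS pH 7.4, 2% milk, 0.02% Triton X-100, 1 mM DTT, 0.2 mg/mL BSA and 0.4 mg/ml salmon testes DNA. Antibodies against each partner (one per run) detected bound dimers, and fluorescence scans were regression-normalized. Binding z-scores take the random background probes as reference.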

Experiment [2] deals with LXRa:RXRa (NR concentration 270 nM, RXRa partner concentration 90 nM). In outline:
as §1

Experiment [3] concerns LXRa homodimer (NR concentration 270 nM). In outline:
as §1

In experiment [4] the test system is LXRb:RXRa (NR concentration 270 nM, RXRa partner concentration 90 nM). Summed up:
as §1

Experiment [5] deals with LXRb homodimer (NR concentration 270 nM). Summed up:
as §1

The test system of experiment [6] is PPARa:RXRa (NR concentration 270 nM, RXRa partner concentration 90 nM). Summed up: as §1
Experiment [7] has as its system PPARg:RXRa (NR concentration 180 nM, RXRa partner concentration 90 nM). Summed up: as §1
Experiment [8] concerns PPARg:RXRa 270nM:90nM, anti-RXR (NR concentration 270 nM, RXRa partner concentration 90 nM). In outline: as §1
The test system of experiment [9] is PPARg:RXRa 30nM:10nM, anti-RXR (NR concentration 30 nM, RXRa partner concentration 10 nM). In outline: as §1
Experiment [10] relates to PPARg:RXRa 90nM:30nM, anti-RXR (NR concentration 90 nM, RXRa partner concentration 30 nM). In outline: as §1
The subject of experiment [11] is PPARg:RXRa DBDmut IVT, anti-RXR (DBD mutation: RXRa K156A/R161A, NR concentration 270 nM, RXRa partner concentration 90 nM). In outline: as §1
Experiment [12] deals with PPARg:RXRa IVT, anti-PPARg (NR concentration 270 nM, RXRa partner concentration 90 nM). Summed up: as §1
Experiment [13] deals with PPARg DBDmut:RXRa IVT, anti-PPARg (DBD mutation: PPARg1 K132A/R137A, NR concentration 270 nM, RXRa partner concentration 90 nM). In outline:
as §1

Experiment [14] concerns PPARg DBDmut IVT, anti-PPARg (DBD mutation: PPARg1 K132A/R137A, NR concentration 270 nM). Summed up: as §1
Experiment [15] has as its system PPARg homodimer (NR concentration 180 nM). In outline:
as §1

Experiment [16] relates to PXR:RXRa (NR concentration 270 nM, RXRa partner concentration 90 nM). Summed up: as §1
The subject of experiment [17] is PXR homodimer (NR concentration 270 nM). Summed up: as §1
For experiment [18], the system named is RARa:RXR (NR concentration 270 nM, RXRa partner concentration 90 nM). Summed up: as §1
Experiment [19] concerns RARa homodimer (NR concentration 270 nM). In outline:
as §1

For experiment [20], the system named is RARb:RXRa (NR concentration 270 nM, RXRa partner concentration 90 nM). In outline: as §1

In the case of CCTAGTAGTTGACCATAAGGGCAACCGAAGCTCG, the PBM binding z-score in experiment [1] came to 0.577; in experiment [2] it was 0.379; in experiment [3], 0.118; in experiment [4], 0.228; in experiment [5], 0.0472; in experiment [6] it was 0.369. In addition, the PBM binding z-score is 0.269 in experiment [7]; 0.285 in experiment [8]; -0.556 in [9]; 0.0396 in experiment [10]; -0.333 in experiment [11]; 0.506 in experiment [12]. In addition, the PBM binding z-score in experiment [13] is -0.485; in [14], -0.576; in experiment [15], 1.26; in experiment [16], 0.431; in experiment [17] it was 0.221; in [18] it was 0.651. For the same sequence, the PBM binding z-score in [19] turned out to be 0.534; in [20] it was 1.49.
Regarding CGTCGAAGGTCAAGGTCAGTGAAAGAGACTCGAA, the PBM binding z-score is 7.03 in [1]; 5.5 in experiment [2]; 0.585 in experiment [3]; 4.59 in experiment [4]; 0.681 in [5]; 6.39 in [6]. In addition, the PBM binding z-score was determined as 6.6 in experiment [7]; 6.24 in [8]; 2.48 in [9]; 5.24 in experiment [10]; 2.61 in [11]; 4.52 in [12]. In addition, the PBM binding z-score was 0.183 in experiment [13]; -0.374 in [14]; 2.78 in [15]; 4.3 in experiment [16]; 0.957 in experiment [17]; 4.46 in experiment [18]. Also, the PBM binding z-score was found to be 1.26 in [19] and 5.88 in [20].
On to CGAACTAGGTCATTGACAGGACAGCGAATAGTAA, for which the PBM binding z-score in experiment [1] was 4.04; in experiment [2], 2.83; in [3], 0.577; in experiment [4] it was 1.84; in experiment [5], -0.147; in experiment [6], 4.83. Besides, the PBM binding z-score in experiment [7] worked out at 7.35; in [8], 6.29; in experiment [9], 3.94; in experiment [10] it was 5.75; in [11], 7.7; in [12], 7.96. The PBM binding z-score in experiment [13] stood at 1.01; in [14], 0.969; in experiment [15], 1.57; in [16] it was 1.35; in [17], 0.255; in experiment [18], 2.1. Besides, the PBM binding z-score in [19] is 0.179; in [20], 3.61.
On to TCGAGTAGGTTAGGGGCATTCATAATGGCGTCGA, for which the PBM binding z-score in experiment [1] is 0.0373; in experiment [2], 0.369; in experiment [3], 0.0659; in experiment [4] it was 0.931; in experiment [5] it was -0.211; in experiment [6] it was 1.4. Besides, the PBM binding z-score in experiment [7] is 1.06; in experiment [8] it was 2.19; in [9] it was 1.35; in experiment [10], 1.98; in experiment [11], 2.14; in experiment [12], 1.72. The PBM binding z-score in experiment [13] was -0.476; in experiment [14], -0.145; in [15] it was 0.584; in experiment [16], 0.584; in experiment [17] it was 0.233; in [18] it was 0.705. Also, the results for the PBM binding z-score in [19] and in experiment [20] were 0.173 and 1.07, respectively.
